Results: ChEMBL document CHEMBL3433997, “St. Jude Leishmania screening dataset” (2016)

The molecules below were run against Glucose transporter (Leishmania mexicana) (UniProt O61059) (assay: ST_JUDE_LEISH: Cytotoxicity at 2uM final concentration against transgenic Leishmania Mexicana promastigotes LmGT2 that are glucose transport deficient and complemented with the L. Mexicana glucose transporter 2. Activity is measured by DNA content using SYBR green in vitro).
Format: functional

Point of comparison: `CCC(=O)Nc1ccc(Nc2nc(C)cc(N3CCCC3)n2)cc1`, inhibition 2.39%. Against it:
- COc1ccc2c(=NN=Cc3ccccc3)cc(C)[nH]c2c1 — higher, 8.31%
- O=C(Nc1cccc(-c2cccc(-c3nc4cc(F)ccc4[nH]3)c2)c1)Nc1ccc2c(c1)OCO2 — lower, -1.13%
- CN(C)CCNC(=O)NC1CN(c2ncnc3cc(-c4ccccc4)sc23)C1 — higher, 4.03%
- O=C(Nc1ccc(C(=O)Oc2ccc3ccccc3c2)cc1)N[C@@H](Cc1ccc(O)cc1)C(=O)NC1CCN(Cc2ccc(O)cc2)C1 (stereo not given in full) — lower, -2.23%
- CC(C)[C@H](NC(=O)c1ccc(O)c(-c2ccc(Cl)c(Cl)c2)c1)C(=O)NC1CCCCCC1 — lower, -4.76%
- CN(C)c1ccc(-c2ccc(C(=O)NC3CCN(Cc4cccc(C(F)(F)F)c4)CC3)s2)cc1 — higher, 3.55%
- Fc1ccc2nc(Nc3nc(-c4ccccn4)cs3)sc2c1 — lower, 0.2%
- Cc1nc(-c2ccc3c(c2)CCN(CCC2CCC(NC(=O)c4cc5cccc(Cl)c5[nH]4)CC2)CC3)no1 (stereo not given) — higher, 6.97%
- CCCNCc1ccc(-c2ccc(CN(CCOC)C(=O)c3cnc(C)cn3)cc2)nc1 — lower, 0.24%
- CC(C)c1ccc(NC(=O)NCCCC2CCCN(CCCCCNC(=O)/C=C/c3ccc(Cl)c(Cl)c3)C2)cc1 (stereo not given) — higher, 5.08%
- CC(C)C(=O)NC(NC(=S)Nc1ccc(Br)cc1)C(Cl)(Cl)Cl (stereo not given) — lower, -0.89%
- Cc1cc(C(=O)NCc2ccc(-c3c(C)noc3C)cc2)n(-c2ccccc2)n1 — higher, 3.34%
- C=C[C@H]1CN(CCCCCCC)CC[C@H]1CCN(C)c1ccnc2ccc(OC)cc12 — lower, 2.13%
- O=C(NCCCCN1CCN(c2cccc3ccccc23)CC1)c1ccc(NC(=O)c2ccc(Cl)cc2)cc1 — lower, 2.29%
- CCN(CC)CCCN(C(=O)Nc1c(Cl)cncc1Cl)c1nc(-c2ccc(F)cc2)cs1 — higher, 3.83%
- N=C(N)NN=Cc1ccccc1OCc1ccccc1Cl — lower, 0.38%
- O=C(Nc1ccc(Cl)cc1)Nc1ccc(-c2cccc(-c3nc4ccccc4[nH]3)c2)cc1 — lower, -1.97%
- CC(=O)c1cccc(NC(=O)NC2CCN(c3ccnc(Nc4ccc(F)cc4)n3)C2)c1 (stereo not given) — lower, -0.03%
- O=C(NCCNc1ccnc(Nc2ccc(F)cc2)n1)Nc1ccc2c(c1)OCO2 — lower, 0.6%
- O=C(NCc1cccc(F)c1)Nc1cccc(-c2ccc(-c3nc4cc(F)ccc4[nH]3)cc2)c1 — higher, 6.86%
- CCCCCCCCNCc1c(O)ccc2ccccc12 — higher, 5.48%
- Cc1cc(C(=O)CN2C(=O)NC3(CCCc4ccccc43)C2=O)c(C)n1Cc1ccco1 (stereo not given) — lower, -1.89%
- C[C@H](NC(=O)c1c(CN2CCC(N3CCCCC3=O)CC2)c(-c2cccs2)nc2ccccc12)C1CCCCC1 — lower, 0.41%
- O=c1[nH]ccc2nc(N[C@@H]3CCNC3)nc(Nc3ccc4c(c3)S(=O)(=O)CC4)c12 — higher, 4.85%
- CC(=O)c1ccc(NC(=O)CSc2nc(-c3ccccc3Cl)ns2)cc1 — higher, 9.72%
- CCCC[C@H](NC(=O)O[C@H](COc1ccc(OCc2ccccc2)cc1)C(C)(C)C)C(=O)C(=O)Nc1cc[nH]n1 — lower, 1.64%
- CCCC(CNCc1cccc(I)c1)CNc1cc(=O)c2ccccc2[nH]1 (stereo not given) — higher, 2.67%
- Cc1ccc(-n2cc(CNCCc3nc(C)c[nH]3)c(-c3ccc(F)cc3)n2)cc1 — higher, 2.6%
- O=S(=O)(NC1CCN(c2ccnc3ccccc23)C1)c1ccc(OC(F)(F)F)cc1 (stereo not given) — higher, 2.41%
- O=S(=O)(NCCN1CCCC1)c1ccc(-c2cccc(CNC3Cc4ccccc4C3)c2)s1 — higher, 5.84%
- CC(C)CNC(=O)c1ccc(-c2cccc(CN3CCC(N4CCCC4)CC3)c2)nc1 — lower, 1.53%
- Nc1c(Cl)cc(C(O)CNCCCCCOCCc2ccc3occc3c2)cc1Cl (stereo not given) — lower, 1.96%
- CS(=O)(=O)c1ccc(Nc2ncc(-c3ccc(S(C)(=O)=O)cc3)c(OCC(F)(F)F)n2)cc1 — higher, 3.17%
- Cc1[nH]c(C)c(-c2ccc(-c3ccc4c(c3)OCO4)nc2)c(=O)c1Br — lower, 0.07%
- CC(C)(C)c1cc(CN2CCN(Cc3ccccc3)CC2)cc(C(C)(C)C)c1O — higher, 2.7%
- COCCN1CCN(Cc2cccc(-c3ccc(-c4nc5ccccc5[nH]4)cc3)c2)CC1 — lower, -1.36%
- COc1ccc(NC(=O)c2ccc(-c3cccc(OCc4ccccc4)c3)cc2)cc1N1CCN(C)CC1 — lower, -0.95%
- O=C(NC(=S)Nc1cc(C(F)(F)F)cc(C(F)(F)F)c1)c1ccc(Cl)cc1 — lower, -0.06%
- O=C(Nc1cccc(OC2CCN(Cc3ccccc3)CC2)c1)c1ccc([N+](=O)[O-])cc1 — higher, 4.55%
